# High-throughput results as filed in PubChem.
# RGS8-Gao – human RGS8-Galphao interaction regulation; multiplexed bead flow cytometry, RGS8-Galphao binding; actives lie on both sides; P09471; hit rate 0.34% among 220,000; response (percent of control binding), % at 10 µM; in the data active = response below about 60% or above about 140%; inactive = in between;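 also: Galphao activated as the GDP aluminium fluoride complex binding bead-coupled RGS8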
# Target sequence (P09471 whole entry, looked up): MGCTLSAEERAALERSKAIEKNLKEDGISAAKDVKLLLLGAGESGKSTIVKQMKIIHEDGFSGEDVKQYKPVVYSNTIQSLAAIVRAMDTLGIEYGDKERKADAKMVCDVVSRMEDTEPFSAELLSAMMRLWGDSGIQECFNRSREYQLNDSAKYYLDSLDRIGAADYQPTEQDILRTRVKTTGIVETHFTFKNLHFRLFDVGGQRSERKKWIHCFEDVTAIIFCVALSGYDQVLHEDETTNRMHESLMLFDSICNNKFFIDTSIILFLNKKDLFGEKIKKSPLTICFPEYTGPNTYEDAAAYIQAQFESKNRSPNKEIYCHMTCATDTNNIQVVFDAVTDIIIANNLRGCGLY
# RGS16-Gao HTS – regulators of human RGS16-Galphao interaction; hit rate 0.38% among 220,000; bead-based flow cytometry RGS16-Galphao binding, fluorescence; actives lie on both sides; AID 1441; O15492+P09471; binding response (% of control), % at 10 µM;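 also: Galphao activated by GDP with aluminum fluoride before binding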
# GSH bead fluor – compound fluoresces at 488/530 nm on GSH beads. GSH beads flow cytometry, compound fluorescence 488/530 nm; hits give high values. fluorescence (KMESF) at 10 µM. hit rate 0.25% among 190,000. AID 1776; in the data active = fluorescence above about 89;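 also: glutathione beads carrying GST-tagged Bcl family fusion proteins plus one bare bead set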
# Avidin fluor – avidin bead compound fluorescence profile. Avidin beads, compound fluorescence 488/530 nm, flow cytometry; hits give high values. fluorescence (KMESF) at 10 µM. hit rate 0.38% among 220,000. AID 1775; in the data active = fluorescence above about 47
# RGS4-Gao reg – human RGS4-Galphao interaction regulation. AID 1415. Multiplexed bead flow cytometry, RGS4-Galphao binding; actives lie on both sides. hit rate 0.33% among 220,000. binding response (% of control), % at 10 µM. P09471; in the data active = binding response below about 49% or above about 150%; inactive = in between;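 also: fluorescent Galphao activated with aluminum fluoride binding bead-coupled RGS4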
# RGS7-Gao reg – human RGS7-Galphao interaction regulation; hit rate 0.35% among 220,000; P09471; Multiplexed bead flow cytometry, RGS7-Galphao binding; actives lie on both sides; binding response (% of control), % at 10 µM; in the data active = binding response below about 49% or above about 150%; inconclusive = no clear call, values can overlap the other calls; inactive = in between;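 also: fluorescent Galphao held in activated GDP-AlF4 state binding bead-coupled RGS7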
# RGS-Gao – RGS4-Galphao interaction regulator (human) | hit rate 99% among 1,600 | RGS4–Galpha-o binding response, % at 10 µM | shares compounds with RGS16-Gao HTS | multiplexed bead flow cytometry, RGS–Galpha-o binding;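 also: fluorescently labeled Galpha-o bound to GDP with aluminium fluoride binding biotinylated RGS beads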
# Biotin-avidin – interferes with biotinylated probe binding to avidin beads; AID 1783; 1,700 tested, under 10 active; streptavidin beads, fluorescein-biotin binding, flow cytometry; shares compounds with RGS16-Gao HTS; inhibition, % at 10 µM;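 active = inhibition above 50%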;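 also: median green fluorescence of gated singlet beads compared with DMSO control wells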
# RGS8-Gao confirm – confirmation of regulators of human RGS8-Galphao interaction; bead-based flow cytometry RGS8-Galphao binding, fluorescence; actives lie on both sides; hit rate 3% among 1,700; shares compounds with RGS16-Gao HTS; binding response (% of control), % at 10 µM; AID 1836; in the data active = binding response below about 72% or above about 130%; inactive = in between;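 also: Galphao activated as GDP AlF4 complex before binding bead RGS8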
# RGS7-Gao single – RGS7-Galphao interaction regulation, single point confirmation. shares compounds with RGS16-Gao HTS. bead-based flow cytometry RGS7-Galphao binding; actives lie on both sides. response (percent of control binding), % at 10 µM. hit rate 7.8% among 1,700; in the data active = response below about 75% or above about 130%; inactive = in between;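 also: fluorescent Galphao activated with GDP and aluminum fluoride binding bead-coupled RGS7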
# RGS16-Gao single – RGS16-Galphao interaction regulation, single point confirmation. shares compounds with RGS16-Gao HTS. bead-based flow cytometry, RGS16-Galphao binding; actives lie on both sides. response (% of control binding), % at 10 µM. hit rate 4% among 1,700. AID 1838; in the data active = response below about 74% or above about 130%; inactive = in between;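 also: Galphao activated as the GDP aluminium fluoride complex binding bead-coupled RGS16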
# RGS4-Gao single – RGS4-Galphao interaction regulation, single point confirmation | shares compounds with RGS16-Gao HTS | RGS4-Galphao binding, multiplexed bead flow cytometry; actives lie on both sides | binding response (% of control), % at 10 µM | hit rate 4% among 1,700; in the data active = binding response below about 74% or above about 130%; inactive = in between
# RGS19-Gao conf – RGS19-Galphao interaction regulation, single point confirmation; hit rate 5% among 1,700; response (percent of control binding), % at 10 µM; bead-based flow cytometry RGS19-Galphao binding; actives lie on both sides; shares compounds with RGS16-Gao HTS; in the data active = response below about 50% or above about 160%; inactive = in between
# Target sequence (P09471 whole entry, looked up): as above
# Target sequence (P49795 whole entry, looked up): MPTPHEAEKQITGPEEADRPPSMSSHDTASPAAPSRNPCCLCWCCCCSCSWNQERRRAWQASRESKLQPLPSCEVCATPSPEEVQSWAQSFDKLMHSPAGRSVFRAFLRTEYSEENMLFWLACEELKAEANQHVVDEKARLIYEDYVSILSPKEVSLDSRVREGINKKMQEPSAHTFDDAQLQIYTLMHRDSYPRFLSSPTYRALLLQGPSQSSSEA
# Hits are given with their value; i = inactive; ? = inconclusive; nt = no result given; [ ] = another dose, or the depositor's remark. An excerpt weighted towards active compounds, which were near 1.2% of everything screened. Unless noted, no rule for the calls is given here.
SMILES,RGS8-Gao,RGS16-Gao HTS,GSH bead fluor,Avidin fluor,RGS4-Gao reg,RGS7-Gao reg,Biotin-avidin,RGS8-Gao confirm,RGS7-Gao single,RGS16-Gao single,RGS4-Gao single,RGS19-Gao conf,others
Cc1[nH]n(-c2ccccc2)c(=S)c1C=NCCCN=Cc1c(C)[nH]n(-c2ccccc2)c1=S,52.1,-0.3,i,i,i,i,i,i,i,74.2,i,47.0,RGS-Gao=92.0
COc1ccccc1-n1c(-c2cn(C)nc2C)n[nH]c1=S,i,12.8,i,i,i,i,i,i,i,i,i,i,RGS-Gao=93.4
N#CC1CCN(c2ncccc2[N+](=O)[O-])CC1,i,i,nt,i,282.4[activator],?,i,i,i,i,i,i,
COc1ccc(C2=Nc3ccccc3OC2)cc1,i,i,i,i,i,i,nt,nt,nt,nt,nt,nt,
CCOC(=O)/C(C#N)=N/Nc1ccccc1OC,i,19.8,i,i,i,i,i,i,i,i,i,i,RGS-Gao=88.1
O=C(COC(=O)Cc1cccc(C(F)(F)F)c1)NC1CC1,11.8,6.5,i,i,15.6,12.1,i,i,i,i,i,i,
O=C(CN1C(=O)COc2ccccc21)N(CCCN1CCOCC1)CC1CC=CCC1 (stereo not given),nt,nt,i,nt,nt,nt,i,i,i,i,i,i,
Nc1ccc(C(CC(=O)O)n2cccc2)cc1 (stereo not given),i,i,i,i,i,39,i,i,i,i,i,i,RGS-Gao=83
Cc1ccc(C(=O)COC(=O)CCCC(=O)Nc2cc(C(F)(F)F)ccc2Cl)cc1C,25.6,10.8,i,i,19.8,12.0,i,i,i,i,i,i,
Cc1cc(-n2c(=O)c(C#N)cc3c(=O)n4ccccc4nc32)no1,i,-3.0,i,i,i,i,nt,nt,nt,nt,nt,nt,RGS-Gao=89
CCOC(=O)C(=O)Nc1ccccc1C(=O)OC,i,i,i,i,i,i,nt,nt,nt,nt,nt,nt,
Cc1cc(C)c2c(=O)n(CC(=O)Nc3cccc(F)c3)sc2n1,i,17.3,nt,i,i,?,i,66.8,i,17.3,i,23.8,RGS-Gao=83.3
Cn1c(SCC(=O)N2CCCC2=O)nc2ccccc21,13,9.5,i,i,19,?,i,i,i,i,i,i,
CC(=O)C12C3C4C(C5C1C3C5(Br)C41OCCO1)C21OCCO1 (stereo not given),i,22,i,i,i,i,i,i,i,i,i,i,RGS-Gao=93
COc1ccc(NC(=O)CSc2nnc(CNC(=O)COc3ccc(Cl)cc3)o2)c(OC)c1,i,i,i,i,i,i,nt,nt,nt,nt,nt,nt,
O=C(NCc1ccco1)c1ccc(COc2ccc(Cl)cc2)cc1,i,12,i,i,i,i,i,i,i,i,i,i,RGS-Gao=89
Cc1ccc(-n2ncc(Cl)c2C(=O)NC2CC2)cc1,i,i,i,i,i,i,nt,nt,nt,nt,nt,nt,
CN(C)CC1CCCCC1OC(=O)/C=C/c1ccc(Cl)cc1Cl (stereo not given),i,i,i,i,i,i,nt,nt,nt,nt,nt,nt,
COc1cc(CCCN2C(=O)C(=O)NC[C@@H]2C(C)O)cc(OC)c1OC (stereo not given in full),i,i,nt,i,i,?,nt,nt,nt,nt,nt,nt,
CCN(c1ccccc1)S(=O)(=O)c1ccc(N)c(OC)c1,i,i,i,i,i,i,nt,nt,nt,nt,nt,nt,
COc1ccc(-n2c3c(cc(C(=O)NNc4ccccc4C)c2=O)C(=O)CC(C)(C)C3)cc1,i,i,i,i,i,i,nt,nt,nt,nt,nt,nt,
CC(C)CC(=O)NNC(=O)C(C)C,i,i,i,i,i,i,nt,nt,nt,nt,nt,nt,
C=C(C)CN(CC)C(=O)CC1C(=O)NCCN1C (stereo not given),i,i,i,i,i,i,nt,nt,nt,nt,nt,nt,
COc1ccc(N2C(=O)C3NN=C(C(=O)OCc4ccccc4)C3C2=O)cc1 (stereo not given),i,i,i,i,i,i,nt,nt,nt,nt,nt,nt,
Cn1cc(-c2nnnn2-c2ccc(Cl)cc2)c(=O)c2ccccc21,144[activator],i,i,i,i,i,i,i,i,i,i,i,RGS-Gao=130
SMILES,RGS8-Gao,RGS16-Gao HTS,GSH bead fluor,Avidin fluor,RGS4-Gao reg,RGS7-Gao reg,Biotin-avidin,RGS8-Gao confirm,RGS7-Gao single,RGS16-Gao single,RGS4-Gao single,RGS19-Gao conf,others
Cc1nnc(-c2cnn(-c3ccccc3)c2N)n1Cc1cccc(C(F)(F)F)c1,i,i,i,i,i,i,nt,nt,nt,nt,nt,nt,
COc1ccc(NC(=S)NNC(=O)Cn2nc(C(F)F)cc2C(F)F)cc1,i,i,i,i,i,i,nt,nt,nt,nt,nt,nt,
COc1cc2c(cc1NC(=S)NC(=O)/C=C/c1ccco1)oc1ccccc12,i,21.1,i,i,i,i,i,i,i,i,i,i,RGS-Gao=102.6
CC(NS(=O)(=O)c1ccccc1)C(=O)NCc1ccco1 (stereo not given),i,i,i,i,i,i,nt,nt,nt,nt,nt,nt,
C=CC[n+]1ccn(-c2nc3ccccc3nc2[N-]S(=O)(=O)c2cccs2)c1,i,i,nt,i,i,?,nt,nt,nt,nt,nt,nt,
Cc1csc(NC(=O)c2ccco2)n1,i,i,i,i,i,i,nt,nt,nt,nt,nt,nt,
C/C(=N/NC(=O)c1cc(O)c(O)c(O)c1)c1ccc([N+](=O)[O-])cc1,8.8,-2.4,i,i,21,6.2,i,i,i,i,i,i,
CCCCN1C(=O)/C(=C/C=C2\Oc3ccccc3N2CC)SC1=S,i,i,i,i,i,i,nt,nt,nt,nt,nt,nt,
COc1ccc(S(=O)(=O)N2CCC(N3CCCCC3)CC2)cc1,i,i,i,i,i,i,nt,nt,nt,nt,nt,nt,
CC(=O)Nc1ccc(NC(=O)CSc2ccc([N+](=O)[O-])cn2)cc1,i,i,nt,nt,i,?,nt,nt,nt,nt,nt,nt,
COc1ccc(C(=O)CCC(=O)Nc2cccnc2)cc1,6.2,-5.4,i,i,0.8,2.6,i,i,i,i,i,i,
Cc1cccc(CCNC(=O)CCc2nnc(CCc3ccccc3)o2)n1,i,i,i,i,i,i,nt,nt,nt,nt,nt,nt,
Cc1ccc2c(c1)Oc1ccc(NC(=O)CCl)cc1C(=O)N2,i,i,i,i,i,i,nt,nt,nt,nt,nt,nt,
